# This excerpt belongs to a sample that is enriched for the strongest signals.
# Legend:
# Experiment in all cases: glycan array binding signal (z-score within array); higher = stronger binding
# Conditions in all cases: glycan notation: IUPAC condensed, linker removed
# Gal3S6S(b1-4)GlcNAc6S = target: Gal3S6S(b1-4)GlcNAc6S
# Procedure, shortened: (§1)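 Glycan array data were curated from 3228 arrays in the Consortium for Functional Glycomics database and kept only where the protein sequence was available. Glycan names were converted to IUPAC-condensed notation, and columns mapping to the same glycan were averaged. The binding signal is a within-array Z-score, averaged across arrays of the same protein sequence at different concentrations or buffers and across linkers. Negative Z-scores can be read as non-binding.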
# Gal4S6S(b1-4)GlcNAc = target: Gal4S6S(b1-4)GlcNAc
# Procedure, shortened: as §1
# Gal6P(b1-4)GlcNAc = target: Gal6P(b1-4)GlcNAc
# Procedure, shortened: as §1
# [1] = target: GlcNAc(b1-2)Gal(b1-3)GalNAc
# Procedure, shortened: as §1
# [2] = target: GlcNAc(b1-2)[GlcNAc(b1-4)]Man(a1-3)[GlcNAc(b1-2)Man(a1-6)]Man(b1-4)GlcNAc(b1-4)GlcNAc
# Procedure, shortened: as §1
# [3] = target: GlcNAc(b1-3)Gal(b1-4)GlcNAc(b1-3)Gal(b1-4)GlcNAc(b1-3)Gal(b1-4)GlcNAc(b1-2)[GlcNAc(b1-3)Gal(b1-4)GlcNAc(b1-3)Gal(b1-4)GlcNAc(b1-3)Gal(b1-4)GlcNAc(b1-6)]Man(a1-6)[GlcNAc(b1-3)Gal(b1-4)GlcNAc(b1-3)Gal(b1-4)GlcNAc(b1-3)Gal(b1-4)GlcNAc(b1-2)Man(a1-3)]Man(b1-4)GlcNAc(b1-4)[Fuc(a1-6)]GlcNAc
# Procedure, shortened: as §1
# GlcNAc(b1-3)Man = target: GlcNAc(b1-3)Man
# Procedure, shortened: as §1
# [4] = target: GlcNAc(b1-3)[GlcNAc(b1-6)]GalNAc
# Procedure, shortened: as §1
# [5] = target: Man(a1-3)[Man(a1-6)]Man(b1-4)GlcNAc(b1-4)GlcNAc
# Procedure, shortened: as §1
# [6] = target: Neu5Ac(a2-3)Gal(b1-3)GalNAc(b1-4)Gal(b1-4)Glc
# Procedure, shortened: as §1
# [7] = target: Neu5Ac(a2-3)Gal(b1-3)GalNAc(b1-4)[Neu5Ac(a2-3)]Gal(b1-4)Glc
# Procedure, shortened: as §1
# [8] = target: Neu5Ac(a2-3)Gal(b1-3)GalNAc6S
# Procedure, shortened: as §1
# [9] = target: Neu5Ac(a2-3)Gal(b1-3)GlcNAc(b1-2)[Neu5Ac(a2-3)Gal(b1-3)GlcNAc(b1-4)]Man(a1-6)[Neu5Ac(a2-3)Gal(b1-3)GlcNAc(b1-2)Man(a1-3)]Man(b1-4)GlcNAc(b1-4)GlcNAc
# Procedure, shortened: as §1
# [10] = target: Neu5Ac(a2-3)Gal(b1-4)GlcNAc(b1-2)Man
# Procedure, shortened: as §1
# [11] = target: Neu5Ac(a2-3)Gal(b1-4)GlcNAc(b1-3)GalNAc
# Procedure, shortened: as §1
# [12] = target: Neu5Ac(a2-3)Gal(b1-4)GlcNAc(b1-6)[Gal(b1-3)]GalNAc
# Procedure, shortened: as §1
# [13] = target: Neu5Ac(a2-3)Gal(b1-4)[Fuc(a1-3)]GlcNAc
# Procedure, shortened: as §1
# [14] = target: Neu5Ac(a2-6)Gal(b1-4)GlcNAc(b1-2)Man(a1-3)Man(b1-4)GlcNAc(b1-4)GlcNAc
# Procedure, shortened: as §1
# [15] = target: Neu5Ac(a2-6)Gal(b1-4)GlcNAc(b1-2)Man(a1-3)[GlcNAc(b1-4)][Neu5Ac(a2-6)Gal(b1-4)GlcNAc(b1-2)Man(a1-6)]Man(b1-4)GlcNAc(b1-4)GlcNAc
# Procedure, shortened: as §1
# [16] = target: Neu5Ac(a2-6)Gal(b1-4)GlcNAc(b1-2)Man(a1-3)[Man(a1-6)]Man(b1-4)GlcNAc(b1-4)GlcNAc
# Procedure, shortened: as §1
# [17] = target: Neu5Ac(a2-6)Gal(b1-4)GlcNAc(b1-3)Gal(b1-4)GlcNAc
# Procedure, shortened: as §1
# [18] = target: Neu5Ac9Ac(a2-3)Gal(b1-4)GlcNAc
# Procedure, shortened: as §1
# [19] = target: Neu5Gc(a2-3)Gal(b1-3)GlcNAc
# Procedure, shortened: as §1
# [20] = target: Neu5Gc(a2-3)Gal(b1-4)[Fuc(a1-3)]GlcNAc
# Procedure, shortened: as §1
binder,measurement,setting,value
"Cp ZmpB (Clostridium perfringens), Q0TR08 (protein) MNKRKIAAIILATMITNLSATTIDVLAQELNTKNNSKVEVSHDDESHQARVSKFDLYNSDKLDAYNQEFQVSRSNIKSINNNGGKYNSSTIDKAIDGNLETHWETGKPNDANFTNEVVVTFNEITNIDRIVYSARRDSARGKGFAKEFEIYASLKDEGDDFNLVSSGEYTESTRDLVEIKFNPTDFKRLKFKFKKADQNWASAAEFMFYKEDKLNEKFNGLFTDSSMNKVSEEFNTLEKLNAFENELKDHPIYDLYKEGLNNARAILTETSENPTKATLGQITYNLNDDYNNQYRMPYKNIKAIKNNGRHYAAQNIEKAIDNDVNTYWETGTLNSSSFNNEVEVEFNDLVTLDRIVYGSRQSDLKGFAEEVYIYASRTSKGDTYKLVATGAHEATKGLVEAKFEPTEFKRVKFKFKKSKQNSATLNELMFYKPDEVYSSIPKLFTDGTMSELSEEFNSLEKINAFKEKAKNHPLYNDFNETIELAESLISNPRKEDVLELEMRGDSISEAKKRKVWNFQDWQITGLSARAGDKITVYVDVAEGDPTPTLLYKQSLTQHGGATSFQLKPGKNEITIPEINYESNGIPKDVIQGGDLFFTNYKSDSQKRAPKVRIEGASKYPVFILGKSDENEVMKELEAYVEKIKAEPKTTPNIFAVSSNKSLEFVQATYALDWYKKNNKTPKYTAEQWDQYIADAMGFWGFDNSKDVNSDFNFRIMPMVKNLSGGAFMNAGNGVIGIRPGNQDAILAANKGWGVAHELGHNFDTGGRTIVEVTNNMMPLFFESKYKTKTRITDQNIWENNTYPKVGLDDYSNNELYNKADSTHLAQLAPLWQLYLYDNTFYGKFERQFRERDFGNKNREDIYKSWVVAASDAMELDLTEFFARHGIRVDDKVKEDLAKYPKPDKKIYYLNDLAMNYKGDGFTENAKVSVSTSGSNGNIKLSFSVDDENKDNILGYEIRRDGKYVGFTSNDSFVDTKSNLDEDGVYVVTPYDRKLNTLNPIEVNALQPTLSVNPVITLALGEEFNEEEYIVAKDIKGNSLSESVKVKSSNVNTSKVGEYEVLYSLEDSKGNEYTKTSKVNVVSRKEYMSDLTPKQSSNGWGTVRKDKSISGGVIGLTRDGDFVDYNKGLGLHSNAEYVYDLEGKDYDYFESYVGVDKAMSSRPASSVIFKVLVDGEEKFNSGVMRSTTPQKYVKVDVKNAKELKLIVNDAGDGDSSDHASFGDAKLATLSSKPIIKGENLAYSMDEKVDLMKGITATDIEDGNITSKVQIKSSDFVEGKSGIFTVVYSVTDSDGLTSECSRTIAVTDKETQLSDLNWKSATIGSGSVRKDRAVSGNQIRLLNEDNSVETFAKGIGTHSYSEIVYNSEGYDIFDTWVGIDRHVADKKVSSVKFKVYVDGELKAETDVMRIDTPKKRLVVDVRNSKEIKLVVDVADNGNNWDHADWADAKFRNLAEYDASELNKAIEEAKKLDLNNYTEESSEALKNAISKGEEALLSKDKETINSALEELNKEMNSLVKVDLNAVINIPDKYLLKSIQNQLNKTGDITLGDMYSLTTLTLSGVEDLTGLENAKNLETLNMDYNEVKDLRPLSKLKKLNTLNAQEQFIAAGELKPSNGKVIGDSKVYNREGKNVAKTIRVVDKNGNTILEQDAKDEFTINTKDLSSGLYGVHVLFEDEGFSGVMFYLFNV",glycan array binding signal (z-score),Gal3S6S(b1-4)GlcNAc6S,1.17
same,glycan array binding signal (z-score),Gal4S6S(b1-4)GlcNAc,0.461
same,glycan array binding signal (z-score),Gal6P(b1-4)GlcNAc,-0.373
same,glycan array binding signal (z-score),[1],2.81
same,glycan array binding signal (z-score),[2],1.11
same,glycan array binding signal (z-score),[3],-0.173
same,glycan array binding signal (z-score),GlcNAc(b1-3)Man,0.057
same,glycan array binding signal (z-score),[4],-0.207
same,glycan array binding signal (z-score),[5],-0.046
same,glycan array binding signal (z-score),[6],0.164
same,glycan array binding signal (z-score),[7],1.03
same,glycan array binding signal (z-score),[8],-0.457
same,glycan array binding signal (z-score),[9],0.01
same,glycan array binding signal (z-score),[10],0.151
same,glycan array binding signal (z-score),[11],-0.142
same,glycan array binding signal (z-score),[12],1.22
same,glycan array binding signal (z-score),[13],0.096
same,glycan array binding signal (z-score),[14],-0.151
same,glycan array binding signal (z-score),[15],-0.267
same,glycan array binding signal (z-score),[16],-0.365
same,glycan array binding signal (z-score),[17],1.03
same,glycan array binding signal (z-score),[18],1.71
same,glycan array binding signal (z-score),[19],-0.326
same,glycan array binding signal (z-score),[20],2.05

# Reference: the supplement of paper PMC8728848
